Pf Dd2 inh – inhibitors of Plasmodium falciparum Dd2 growth. P. falciparum Dd2 growth, SYBR Green, 72 h. Potency, µM (doses to about 28.9 µM), inactives show at the top dose activity, negative = inhibition, hits mostly inhibitors. actives 4.3% (n = 120,000). AID 1347417; active means well fitted inhibition curve with a large enough effect;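 further: plate controls were DMSO vehicle for no effect and reference drug for full effect; nearly all actives have a fitted effect of over 65% in size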
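Infected erythrocytes (Dd2, 0.3% parasitemia, 2.5% hematocrit final) are added to compound in RPMI-1640/Albumax II medium, grown 72 h at 37C in low oxygen, then lysed with saponin/Triton-X containing SYBR Green and read by fluorescence.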
* marks the source's active call; other numbers are inactive results; i = inactive; ! = not confirmed by another sample; [ ] = remark or other dose. The full list was thinned out, with hits kept by preference. Potency means the concentration at half of the fitted maximal effect.

SMILES	Pf Dd2 inh
CCOC(=O)c1cccc(Nc2cc(-c3ccccc3)ncn2)c1	6%
COc1ccc(Cc2ncc3c(n2)CN(C(=O)C(CO)NC(C)=O)C3)cc1 (stereo not drawn)	18%
COc1ccc(-c2noc(-c3cccn3CC(=O)N3CCc4ccccc43)n2)cc1F	25%
COc1ccc(N2CCN(C(=O)CCc3conc3-c3ccc(F)cc3)CC2)cc1	i
COc1ccc(CN2CCNc3cc(-c4ccnc(C)c4)ncc3C2)cc1O	-4%[44.1 µM]
COc1ccc(CC(=O)N2CCC3(CC2)c2nccn2-c2ccccc2CN3C)cc1	i[5.79 µM]
Cc1ccc(NC(=O)Cn2cc(C(=O)c3ccco3)c3ccccc32)cc1	11µM*
COc1ncccc1-c1ncc2c(n1)OCCN(c1cccc(C(F)(F)F)c1)C2=O	-9%[44.1 µM]
CC1CCN(C(=O)c2c(NC(=O)c3ccccc3F)sc3c2CCC(C(C)(C)C)C3)CC1 (stereo not drawn)	8.9µM*
Cc1ccc(SC2CCN(Cc3nc(CCc4ccccc4)no3)CC2)cc1	-16%
COc1cc(C)ccc1OCc1cc(C(=O)NCc2n[nH]c3c2CCC3)no1	-15%
CN(Cc1ccc(-c2ccccc2)cc1)Cc1cccc(C(F)(F)F)c1	-6%
CCNC(=O)c1cccnc1OC1CCN(C(=O)CCCc2ccccc2)C1 (stereo not drawn)	i
O=C(Cn1cccc1-c1nc(-c2ccc3c(c2)OCO3)no1)NCc1ccc(F)cc1F	12%
COCCn1c(CO)nnc1C1CC(NC(=O)c2cccc(C#N)c2)C1 (stereo not drawn)	-15%
COCc1cc(C)nc2sc(C(=O)Nc3ccc(OC(F)(F)F)cc3)c(N)c12	4µM*
Cc1ccn(CC(=O)N(C)C2CCc3nn(CC4CC4)c(=O)n3CC2)n1 (stereo not drawn)	22%
COc1ccc(N2CCN(Cc3nc(-c4ccc(C)cc4)no3)CC2)cc1	i
COc1ccc(Cl)cc1-c1ccc2c(c1)C(=O)N1CCN(C(=O)C3CCCCC3)C[C@@H]1C(=O)N2	i
Cc1ccc(NC(=O)c2sc3nc(-c4cc5ccccc5oc4=O)[nH]c(=O)c3c2C)c(C)c1	25%
CC1(c2ccccc2)N(Cc2ccccc2)C(=O)OC12CCN(C(=O)COc1ccccc1)CC2 (stereo not drawn)	-17%
COc1ccc(-c2nc3c(c(SCC(=O)Nc4cc(C)cc(C)c4)n2)Cc2c(CO)cnc(C)c2O3)cc1	49%
CN1C[C@H](NCc2ccc(F)cc2)CCC[C@@H](C(=O)NC2CC2)CC1=O	6%[44.1 µM]
Clc1ccc(-c2noc3ncnc(NC4CCCCC4)c23)cc1	-19%
Cc1cccc(=O)n1CCC(=O)N1CCn2nc(C(O)C3CC3)cc2C1 (stereo not drawn)	-7%
SMILES	Pf Dd2 inh
O=C1NC(=NC2CCCCC2)C2(CCN(Cc3ccc(F)cc3)C2)N1c1cc(F)cc(F)c1 (stereo not drawn)	1.8µM*
O=C(NCC1CCCN(C(=O)c2cn[nH]c2-n2cnnn2)C1)c1cccs1 (stereo not drawn)	-10%
C[S+](=O)([O-])N1CC2(CCCCN2Cc2ccc(Cl)cc2)Cc2ccccc21 (stereo not drawn)	-27%
COc1ccc(CN2CCN3C(=O)N(C4CCOCC4)C[C@H]3C2)cc1	-13%[44.1 µM]
Cc1cnc(CC2CCNC2)n1CC1CC1 (stereo not drawn)	-14%
O=C([C@@H]1CNC[C@H](C(=O)N2CCN(c3nccs3)CC2)C1)N1CCCC1	-8%
CCc1nnc([C@@H]2CC(F)(F)CN2C(=O)CCn2cc(C)cn2)o1	5%
COc1cccc(CNC(=O)Cn2c(N3CCc4ccccc4C3)nc(C)cc2=O)c1	-20%
COCCNC(=O)C(NC(=O)c1cccc(OC)c1)C1CCN(C(=O)c2ccc(C)cc2)CC1 (stereo not drawn)	i
CCOc1ccccc1C(=O)N1C[C@@H](CO)[C@H](c2nc(C3CC3)no2)C1	-26%
CCCNC(=O)c1ccc2c(c1)N=C(CCC)c1ccccc1S2	i
Cc1ccc(S(=O)(=O)Nc2nc3n(n2)C(c2ccc(F)cc2)C=C(c2ccccc2)N3)cc1 (stereo not drawn)	-30%
NCc1cccc(-c2ccc(F)cc2F)c1	13µM*
CS(=O)(=O)c1cnc(NCCCc2ccccn2)nc1C1CCCNC1 (stereo not drawn)	-2%
COc1ccc(S(=O)(=O)c2c(O)c3ccc(C(=O)NCc4ccc(F)cc4)cc3[nH]c2=O)cc1	-17%
COCc1nc2ccccc2n1CCOc1cccc(C)c1	22%
COCCNc1ncc(-c2ccc(N3CCOCC3)cc2)c2c1OCC2	23%[44.1 µM]
CN(C)CCNc1cc(-c2ccc3ccccc3n2)c2cc[nH]c2n1	13µM*
O=C(c1cccnc1)N1CCCC1c1nc(CCOCC2CC2)no1 (stereo not drawn)	-25%
O[C@@H]1C[C@@H](c2nc(Cc3ccccc3)no2)N(Cc2ccc(F)cc2)C1	i
COCc1cc(CNC(=O)c2ccc(C3CCNC3)cc2)[nH]n1 (stereo not drawn)	7%
CC(C)c1ccc(C(=O)N2CC(C(=O)NC3CCCCC3)C3(CCOCC3)C2)cc1 (stereo not drawn)	-17%
CC1(CCCCN2CCOCC2)COc2ccc(C(=O)NCc3cccc(F)c3)cc2N1 (stereo not drawn)	i
CCOC(=O)c1ccc(N2C(=O)c3n[nH]c(-c4cccs4)c3C2c2cccc(O)c2)cc1 (stereo not drawn)	-18%
CC(C)CCN1CCC2(CC1)C(=NC1CCCCC1)NC(=O)N2c1cccnc1	12%
SMILES	Pf Dd2 inh
CCCN(CCC)C(=O)CSc1nc2ccccc2c(=O)n1Cc1ccco1	11µM*
CCCCCOc1ccccc1Cn1c(=O)oc2ccc(C)cc21	3%
O=C(CCC1CCN(c2cc(NC3CC3)ncn2)CC1)N1CCN(c2ccccc2F)CC1	-10%
CC(C)CCN1C(=O)CC[C@]2(C(=O)N3CCOCC3)CCCC[C@@H]12	-19%
O=c1[nH]c(C2CCCN(Cc3cccc(Cl)c3)C2)nc2ccc(F)cc12 (stereo not drawn)	10µM*!
CCNC(=O)N1CC(Oc2cccc(-c3nc(-c4ccccc4)no3)c2)C1	1.3µM*
CC(C)Cc1nn2c(=O)cc(COC(=O)c3ccc(NC(=O)c4cccs4)cc3)nc2s1	50%
O=C(NC1CC1)c1ccccc1OC1CN(C2CCC2)C1	2.8µM*
Cc1ccccc1CN1C(=O)c2ccccc2Sc2ccc(C(=O)N3CCOCC3)cc21	31%
CCOc1ccc(CCNC(=O)C2CCN(Cc3nc(-c4ccc(OC)c(OC)c4)oc3C)CC2)cc1OCC	i
CC(C)(C)OC(=O)N1CCC(c2c(C(=O)NCc3cccc(Cl)c3)cnn2-c2ccc(F)cc2)CC1	11µM*
O=C(O)CC[C@@H]1CN(c2nnnn2-c2ccccc2)CC[C@@H]1N1CCOCC1	8%
CN(C)c1cccc(C(=O)NC2CCN(c3cc(-c4ccc(Cl)cc4)[nH]n3)CC2)c1	i
Cc1ccc(NC(=O)Cn2c(-c3cnccn3)nc(C)c(CCO)c2=O)cc1	-2%
O=C1NCCCCCCN(Cc2cccc(OC(F)(F)F)c2)[C@H]2CCC[C@@H]12	7.1µM*
Cc1ccc(C)c(N2CCN(c3nc4ccccc4c(=O)n3-c3ccccc3)CC2)c1	i
O=C(Cc1ccccc1)N1CCC(Oc2cnc3c(ccn3-c3cncnc3)c2)CC1	13µM*
O=C1CCN(S(=O)(=O)c2ccccc2)CCCN(C(=O)CN2CCOCC2)CCN1	5%
CC(C)NC(=O)N1CC[C@H](c2nc3ccc(F)cc3[nH]2)C1	i
CN1C(=O)[C@@H]2C[C@@H](CN2C2COC2)Oc2ccccc21	6%[44.1 µM]
CCc1c(C)sc2c1CCN(Cc1ccccc1F)C2c1ccccc1 (stereo not drawn)	3.2µM*

Source: PubChem BioAssay (National Center for Advancing Translational Sciences (NCATS))
